This note sets out measurements from PubChem BioAssay AID1259415 (National Center for Advancing Translational Sciences (NCATS), 2018).

In all, about 410,000 compounds went through this assay and about 18,000 (4.4%) were called active. Roughly 7% stayed inconclusive and do not appear here. This is one part of a sample in which actives are shown more often than they occur. Values without a mark were called inactive. Cut-off read from the data, not from the text of the source: active = activity change below about -60%; inconclusive = no clear call, values can overlap the other calls; inactive = above about -39%.
% is set by controls: 0 for no effect and ±100 for the full control effect.

A short description of this assay: qHTS Assay for inhibitors of the human cytomegalovirus (HCMV). Particulars: HFF cells, HCMV-luciferase reporter, 72 h; at 57.5 µM; active compounds read low. The essentials: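 Two-dose cell screen: HFF monolayers treated with compounds and infected with luciferase-expressing HCMV at 1 PFU/cell, 72 h at 37C, then lysed for luciferase measurement.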
A general note: Quantitative high-throughput screening tests each substance at several concentrations.
Turning to `COC(=O)c1cccc(Cn2nnc3sc4c(c3c2=O)CCC(C(C)(C)C)C4)c1` (configuration not stated), the activity change, negative = inhibition is 27.6%. Take `COc1cc(Cl)c(C)cc1Nc1nnc(-n2nc(C)cc2C)c2ccccc12`: the activity change, negative = inhibition was 16.8%. `COc1ccccc1-n1c(-c2ccc(C)cc2)cn2c3c(=O)n(C)c(=O)n(C)c3nc12`: the activity change, negative = inhibition was -0.712%. With `OC[C@@H]1CN(Cc2ccc(-c3ccccc3)cc2)C[C@H](n2cnc3c(NC4CCCC4)ncnc32)O1`, the activity change, negative = inhibition was -84.2% (active). As to `CCCc1ccc(-c2c(C)sc(NC(=O)c3ccnn3C)c2C#N)cc1`, the activity change, negative = inhibition was -97.3% (active).

For `COc1cc(Cl)c(NC(=O)C(NS(=O)(=O)c2cccs2)C(C)C)c(OC)c1` (configuration not stated), the activity change, negative = inhibition is -10.2%. Take `COc1ccc(CCNS(=O)(=O)c2cccc([N+](=O)[O-])c2)cc1`: the activity change, negative = inhibition is -2.78%. `CCN1/C(=C\c2ccc3ccccc3[n+]2CC)Sc2cc(C)ccc21`: the activity change, negative = inhibition was -99.8% (active). For the molecule `Cc1ccc(O)c(NC(=S)NC(=O)COc2ccc(Br)cc2)c1`, the activity change, negative = inhibition was -97.8% (active). In the case of `Cc1ccccc1CNC(=O)Cn1c(C)c2cnn(-c3ccccc3)c(=O)c2c1C`, the activity change, negative = inhibition is -13%. In the case of `N#C/C(=C\c1cccc(F)c1)c1nc(-c2cc3c(ccc4ccccc43)oc2=O)cs1`, the activity change, negative = inhibition was 1.4%. As to `CCCn1c(=N)c(C(=O)NCc2ccccc2)cc2c(=O)n3cccc(C)c3nc21`, the activity change, negative = inhibition is -7.61%. On to `CCCSC1=C(C#N)C(c2ccccc2C)C(C(=O)OC)C(=O)N1` (configuration not stated), for which the activity change, negative = inhibition was -10.3%. Take `CC(C)NC(=O)N1CCN(c2ccncc2S(=O)(=O)N2CCCCC2)CC1`: the activity change, negative = inhibition is 9.43%.

As to `CSc1nc(-c2ccc(F)cc2)nc2c1Cc1c(CO)cnc(C)c1O2`, the activity change, negative = inhibition is 4.76%. For `CCN(C(=O)COC(=O)c1cc(NS(=O)(=O)c2ccc(Cl)c([N+](=O)[O-])c2)ccc1O)C1CCCCC1`, the activity change, negative = inhibition was -23%. As to `COC(=O)c1ccc2nc(-c3ccc(OC)c(OC)c3)c(Cc3ccccc3)n2c1`, the activity change, negative = inhibition was 33.9%.

On to `Nc1nc(SCC(=O)NCCN2CCOCC2)nc2sc3c(c12)CCC3`, for which the activity change, negative = inhibition is 5.31%. With `Cc1cc(C(=O)OCC(=O)Nc2c(F)cccc2F)c(C)n1C1CC1` the figure was -2.16%; with `CCOc1ccc(CNC(=O)C2CCCN(c3nnc(C)c4c(C)n(-c5ccccc5)nc34)C2)cc1` (configuration not stated), -67.7% (active); with `COc1ccc(CC(=O)N2CC(=O)Nc3ccc(Br)cc3C2c2ccc(F)cc2)cc1OC` (configuration not stated), -3.53%. For `CSc1nnc(NC(=O)c2nc(S(=O)(=O)Cc3ccc(C)cc3)ncc2Cl)s1` the value was -102% (active); for `COc1ccc(C(C#N)=C2C=CC(=NO)c3ccccc32)cc1`, -90.8% (active); for `Cc1ccccc1NC(=O)Cn1c(=O)n(CC2CCC(C(=O)NCCc3ccccc3)CC2)c(=O)c2ccccc21` (configuration not stated), 16.2%. As to `Cc1no[n+]([O-])c1COc1ccccc1/C=C1\NC(=S)NC1=O`, the activity change, negative = inhibition is -83.4% (active). In the case of `CC(C)COP(=O)(c1ccc(N(C)C)cc1)C(Nc1ccccc1)c1cccnc1` (configuration not stated), the activity change, negative = inhibition is -101% (active). As to `COc1ccccc1N1CCN(S(=O)(=O)CCNC(=O)COc2ccc(F)cc2)CC1`, the activity change, negative = inhibition was 65.8%. With `Cc1c(Cl)c([N+](=O)[O-])nn1CC(=O)NCC1CCCO1` (configuration not stated) the figure was 35.2%. For `CC1=C(C(=O)OCc2ccc(C)cc2)C(c2ccccc2Cl)CC(=O)N1` (configuration not stated) the value was -36.9%. Take `CC(C)(C)c1ccc(S(=O)(=O)N2CCN(C(=O)c3cc(-c4ccc(Br)cc4)n[nH]3)CC2)cc1`: the activity change, negative = inhibition is 0%. For the molecule `COc1cccc(CNc2nccn(-c3ccc(OC)c(OC)c3)c2=O)c1`, the activity change, negative = inhibition is 13.5%.

On to `Cc1ccc(NC(=O)c2nc(S(=O)(=O)Cc3cccc(C)c3)ncc2Cl)cc1`, for which the activity change, negative = inhibition was -94.3% (active).

`Cc1ccc(-c2noc(CSc3nnc(-c4ccc(Cl)cc4)n3C)n2)cc1`: the activity change, negative = inhibition was -12.3%. Regarding `CN(CC(=O)Nc1ccccc1C(F)(F)F)C(=O)Cc1ccccc1F`, the activity change, negative = inhibition was -12.2%. For `N#Cc1ccccc1Sc1ccccc1C(=O)OCC(=O)NC1CCCCC1`, the activity change, negative = inhibition is -31.3%. As for `COCC(C)n1c(C)cc(C(=O)CSc2cc(C)c3ccccc3n2)c1C` (configuration not stated), the activity change, negative = inhibition is -3.64%.

For the molecule `O=C(Nc1ccc(S(=O)(=O)N2CCOCC2)cc1)C1CCN(S(=O)(=O)c2ccc(Cl)cc2)CC1`, the activity change, negative = inhibition is -78.5% (active). As for `Cc1cc(NC(=O)C(C)SCC(=O)Nc2ccccc2N2CCCCC2)no1` (configuration not stated), the activity change, negative = inhibition is -18.8%. Take `CCn1c(SCC(=O)NC2CC2)nnc1-c1ccncc1`: the activity change, negative = inhibition is 56.4%. For the molecule `O=C(c1cc(C(=O)N2CCN(c3ccc(F)cc3)CC2)cc([N+](=O)[O-])c1)N1CCN(c2ccc(F)cc2)CC1`, the activity change, negative = inhibition is -66.2% (active). In the case of `O=C(Nc1ccc(CSc2ccccc2)cc1)c1ccc(CN2CCOCC2)cc1`, the activity change, negative = inhibition was -79.7% (active). For `COc1cc(Nc2nc(-c3ccc(OC)c(OC)c3)nc3ccccc23)cc(OC)c1`, the activity change, negative = inhibition was -33.1%. `Cc1cc(C)c(NC(=O)CSc2nc3nccnc3c(=O)n2CCc2c[nH]c3ccccc23)c(C)c1`: the activity change, negative = inhibition is -19.7%. `COc1ccc(-c2nc3ccccc3o2)cc1NC(=O)c1cc([N+](=O)[O-])ccc1N1CCOCC1`: the activity change, negative = inhibition is 17.1%.

As for `O=C(Cn1cc(-c2nnnn2-c2ccc(Cl)cc2)c(=O)c2ccccc21)c1ccccc1`, the activity change, negative = inhibition was -9.79%.

Consider `O=C(Cn1cc(SCc2ccccc2)c2ccccc21)N1CCCCC1`, for which the activity change, negative = inhibition is -27.6%. For `c1ccc(Cc2nn3c(Cn4cnc5ccccc54)nnc3s2)cc1` the value was -65.2% (active); for `O=C(CN1C2CCC1CC(NC(=O)C1CC1)C2)NCc1ccccc1` (configuration not stated), 18.9%.

For the molecule `Cc1ccc2cccc(NC(=O)c3ccc(OC(C)C)cc3)c2n1`, the activity change, negative = inhibition is 9.69%. Regarding `Cc1scc(C(=O)NNC(=S)NCc2ccccc2)c1C`, the activity change, negative = inhibition was -63.5% (active).

Turning to `O=C(COc1ccc(NC(=O)c2ccccc2[N+](=O)[O-])cc1)c1ccc(F)cc1`, the activity change, negative = inhibition is -16.6%. For `O=C(NNc1cc(Cl)cc(Cl)c1)c1c(F)cccc1Cl`, the activity change, negative = inhibition was -68.5% (active). Turning to `COC(=O)c1ccc2c(c1)S(=O)(=O)NC2C` (configuration not stated), the activity change, negative = inhibition was 24.6%. Consider `O=C(CCn1c(=O)c2sccc2n(Cc2ccc(F)cc2)c1=O)NCc1ccc2c(c1)OCO2`, for which the activity change, negative = inhibition is 14.2%. Turning to `CCCCCn1c(=O)[nH]c2cc(C(=O)Nc3ccc(F)cc3)ccc2c1=O`, the activity change, negative = inhibition was 3.61%. On to `Cc1ccc(CSc2oc(-c3cccs3)nc2S(=O)(=O)c2ccc(C)cc2)cc1`, for which the activity change, negative = inhibition was 12.7%.

For `CCc1ccc(CN(Cc2ccco2)C(=O)c2ccccc2Cl)cc1`, the activity change, negative = inhibition is 33.9%. For `COc1ccc(-c2cn3nc(N4CCC(C(=O)Nc5cccc(C)c5C)CC4)sc3n2)cc1`, the activity change, negative = inhibition is 0%. For `CCOc1ccc(CC(=O)NCCc2csc3nc(-c4ccccc4F)nn23)cc1`, the activity change, negative = inhibition is -0.0376%. As to `CCCNC(=O)c1ccc(Cn2c(SCC(N)=O)nc3ccccc3c2=O)cc1`, the activity change, negative = inhibition was 4.58%.

As for `COCc1c(C(=O)N/N=C/C2CC=CCC2)nnn1-c1nonc1N` (configuration not stated), the activity change, negative = inhibition is 65.4%. Consider `C=Cc1ccc(Cn2c(C(=O)OC)cc3sc(C)cc32)cc1`, for which the activity change, negative = inhibition is -33.1%. `C=CCn1cc(-c2cccc(C(F)(F)F)c2)cc(C#N)c1=O`: the activity change, negative = inhibition was -25.4%. With `COc1ccc(Cn2ccn(Cc3cccc(OC)c3)c(=O)c2=O)cc1`, the activity change, negative = inhibition is 6.59%. On to `O=C(c1ccco1)n1nc(-c2ccc(Cl)cc2)nc1NCc1ccccc1`, for which the activity change, negative = inhibition is -5.57%.

For `CC(C)(C)OC(=O)N[C@H](C(=O)OC(C)(C)C)c1ccc(Br)cc1`, the activity change, negative = inhibition was -16.8%. With `O=C(NC1CCCCC1)c1ccc(Cn2c(SCc3ccccc3)nc3cccnc32)cc1`, the activity change, negative = inhibition is 13.4%. For the molecule `CCCc1cc(=O)[nH]c(SCC(=O)N2C(C)CCCC2C)n1` (configuration not stated), the activity change, negative = inhibition was 24.9%. For `COc1ccccc1NC(=O)C1=C(C)Nc2ncnn2C1c1sccc1C` (configuration not stated), the activity change, negative = inhibition is 18%. Take `CCN(CCCNC(=O)CSc1cc(=O)n(C)c2cc(Cl)ccc12)c1cccc(C)c1`: the activity change, negative = inhibition was 1.12%. As for `CC(C)Cn1c(C2CC(=O)N(c3ccccc3Cl)C2)nc2ccccc21` (configuration not stated), the activity change, negative = inhibition was -19.6%. Take `COc1cccc2c1cc1c(=O)n(CC(=O)N3CCN(c4ccccc4)CC3)nc(C)n12`: the activity change, negative = inhibition was 3.76%.

For the molecule `Cc1ccc(C)c(Cn2c(=O)n(CCC(=O)NCc3ccc4c(c3)OCO4)c(=O)c3sccc32)c1`, the activity change, negative = inhibition is -25.1%. For `COc1ccccc1NC(=O)C(=O)c1cc(C)n(-c2ccccc2F)c1C`, the activity change, negative = inhibition was -34.6%.

As to `COc1ccc(-n2c(SCC(=O)Nc3sc4c(c3C#N)CCCC4)nnc2-c2ccc(O)cc2)cc1`, the activity change, negative = inhibition is -15.5%. For `CC(C)(c1ccccc1)c1ccc(OCCN)cc1`, the activity change, negative = inhibition was -107% (active). As to `CC(NC(=O)c1cccc(S(=O)(=O)N2CCc3ccccc3C2)c1)c1ccco1` (configuration not stated), the activity change, negative = inhibition was -21.6%. In the case of `CCOc1cccc2cc(-c3cn4c(n3)sc3cc(C)ccc34)c(=O)oc12`, the activity change, negative = inhibition is 0.706%.

With `COc1ccc(C2C(=O)N(C3CCCCC3)CC(=O)N2Cc2ccccc2Cl)cc1OC` (configuration not stated), the activity change, negative = inhibition was -0.212%. With `COc1ccccc1C(=O)NCCn1cc(SCc2ccccc2Cl)c2ccccc21` the figure was 20.2%; with `COC1C(O)C(C)OC(OC2CCC3(C=O)C(CCC4C3CCC3(C)C(C5=CC(=O)OC5)CCC43O)C2)C1O` (configuration not stated), -106% (active).

For `CC(C)CNc1cccc2c1S(=O)(=O)N[C@H](CC(C)C)CO2`, the activity change, negative = inhibition was -24.9%.

For `COc1cccc(CNC(=O)C(=O)NCC(c2cccs2)S(=O)(=O)c2ccccc2)c1` (configuration not stated), the activity change, negative = inhibition is -19.1%. Take `COc1ccccc1CNS(=O)(=O)c1ccc(C)cc1`: the activity change, negative = inhibition was -4.42%. As for `O=C(CSc1cn(CC(=O)N2CCOCC2)c2ccccc12)Nc1ccccc1`, the activity change, negative = inhibition was 19.2%. With `COc1ccc(Cn2c(=O)oc3ccccc32)cc1`, the activity change, negative = inhibition is 6.27%. On to `O=C(CSc1nc(-c2cccc(F)c2)[nH]c1-c1ccccc1)Nc1ccc2c(c1)OCO2`, for which the activity change, negative = inhibition was -87.5% (active). As for `C=CCOC(=O)C1=C[C@@H](c2ccc3c(c2)OCO3)C[C@@H](OCCCCO)O1`, the activity change, negative = inhibition is 20.6%.

With `COc1ccc(-c2nc3nc(C)cc(C)n3c2Nc2c(C)cccc2C)cc1`, the activity change, negative = inhibition is -8%. For `COc1ccc(C(=O)Nc2cc(S(=O)(=O)N3CCCC3)ccc2Cl)cc1` the value was -31.9%.

Consider `COc1cccc(C(O)Cc2nc3ccccc3n2C)c1OC` (configuration not stated), for which the activity change, negative = inhibition is 34.8%. On to `Cc1cc(NC(=O)CSc2ncc(C(=O)Nc3ccc(Cl)cc3)c(=O)n2C)no1`, for which the activity change, negative = inhibition is 7.76%.
